{
  "source": "PubChem BioAssay (NCI)",
  "note": "Compounds without any hit were thinned out: in the full panel of roughly 83,000, 20% have a hit.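 Activity criterion: percent growth below 10, measured after cells in 96-well plates were exposed to a single compound concentration for 48 hours.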 A number with no mark means an inactive call. Calls of active or inactive are those of the source.",
  "data": [
    {"system": "SK-MEL-28 melanoma", "test": "NCI-60 one-dose screen, 48 h (100 = growth as untreated, 0 = no growth, -100 = all killed)", "settings": "10 µM unless noted", "values": [
      {"smiles": "O=C1Nc2ccc(Br)cc2/C1=N\\c1nnc(-c2ccc(Cl)cc2)o1", "growth": "70.8%"},
      {"smiles": "C#C[C@]1(O)CC[C@H]2[C@@H]3CC=C4c5sc(Nc6cccc(C)n6)nc5CC[C@]4(C)[C@H]3CC[C@@]21C", "growth": "-55% (active)"},
      {"smiles": "CS(=O)(=O)c1ccc2c(c1)c1c(n2Cc2ccc(Cl)cc2)CCCC1", "growth": "87.2%"},
      {"smiles": "COc1ccc(-c2nnc(/N=C3/C(=O)Nc4ccc(Br)cc43)o2)cc1", "growth": "102%"},
      {"smiles": "COc1ccc(S(=O)(=O)n2cc(C=O)c3ccccc32)c(OC)c1", "growth": "83.8%"},
      {"smiles": "O=C1c2c(c3c4cccnc4[nH]c3c3ccc4ccccc4c23)C(=O)N1CCN1CCOCC1", "growth": "92.9%"},
      {"smiles": "COc1ccc(NC2=C(Cl)C(=O)C(C)=C(C)C2=O)cc1", "growth": "103%"},
      {"smiles": "COc1ccc(-c2cc(-c3ccc(Cl)cc3)nc3nc(N)nn23)cc1", "growth": "116%"},
      {"smiles": "C#C[C@]1(O)CC[C@H]2[C@@H]3CC=C4c5sc(Nc6nc(C)cc(OC)n6)nc5CC[C@]4(C)[C@H]3CC[C@@]21C", "growth": "21.1%"},
      {"smiles": "COc1ccc(/C=C/C(=O)c2nnn(-c3ccc(C(=O)O)cc3)c2C)cc1OC", "growth": "107%"},
      {"smiles": "COc1cc(O)c2c(c1)/C=C/C[C@H](O)[C@H](O)C(=O)/C=C\\C[C@H](C)OC2=O", "growth": "-3.57% (active)"},
      {"smiles": "COc1ccccc1/C=C/C(=O)c1nnn(-c2ccc(C(=O)O)cc2)c1C", "growth": "97.3%"},
      {"smiles": "O=S(=O)(Nc1ccc(C2CC2)cc1)c1ccc(-c2cnc(C3CC3)o2)cc1", "growth": "73.2%"},
      {"smiles": "COc1cc(/C=N/Nc2ccnc3cc(Cl)ccc23)cc(OC)c1O", "growth": "98.4%"},
      {"smiles": "COc1ccc(-c2nc(SCC(C)C)nc(N/N=C\\c3cccc([N+](=O)[O-])c3)c2C#N)cc1", "growth": "77.7%"},
      {"smiles": "CCCCCCNC(=O)Oc1ccc(/C(=C(\\C)c2ccc(OC)cc2)c2ccc(OCCN(C)C)cc2)cc1", "growth": "76.2%"},
      {"smiles": "CCCCSc1nnc(-c2ccc(-c3ccc(Cl)cc3)nc2C)o1", "growth": "99.9%"},
      {"smiles": "CC(C)c1nn(-c2ccccc2)c(N2CCCCC2)c1/C=N/NC(N)=S", "growth": "109%"},
      {"smiles": "C#C[C@]1(O)CC[C@H]2[C@@H]3CC=C4c5sc(Nc6ccc(OC)nc6)nc5CC[C@]4(C)[C@H]3CC[C@@]21C", "growth": "68.8%"},
      {"smiles": "COc1cc(-c2noc(C[C@@H](NC(=O)OCc3ccccc3)C(C)C)n2)cc(OC)c1OC", "growth": "100%"},
      {"smiles": "COc1ccc(-c2ccc3c4c(cccc24)C(=O)N(N2C(=O)c4cccc5cccc(c45)C2=O)C3=O)cc1", "growth": "106%"},
      {"smiles": "Cc1nn(-c2ccc(Br)cc2)c2nc(CCl)[nH]c(=O)c12", "growth": "103%"},
      {"smiles": "CN1CCN(c2ccc(C(=O)Nc3cccc(-c4cn(-c5ccc(S(N)(=O)=O)cc5)nn4)c3)cc2C(F)(F)F)CC1", "growth": "72.7%"},
      {"smiles": "COc1ccc(Cn2cc3c(c2-c2ccccc2)CCCc2cnoc2-3)cc1[N+](=O)[O-]", "growth": "76.9%"},
      {"smiles": "NS(=O)(=O)Oc1ccc2nc(Nc3ccc(F)c(F)c3)ccc2c1", "growth": "98.5%"},
      {"smiles": "O=C1c2c(c3c4cc(Br)ccc4[nH]c3c3ccc4ccccc4c23)C(=O)N1CCN1CCNCC1", "growth": "95.9%"},
      {"smiles": "CC1CCN(S(=O)(=O)c2ncsc2-c2ccccc2)CC1", "growth": "75.3%"},
      {"smiles": "O=C1NC(=O)c2c1c1c3ccccc3ccc1c1[nH]c3ccccc3c21", "growth": "18.9%"},
      {"smiles": "COc1cc([C@H]2OC[C@H]3[C@@H]2CO[C@@H]3c2ccc(O)c(OC)c2)ccc1O", "growth": "93.5%"},
      {"smiles": "CCN(CC)CCN1C(=O)c2c(c3c4cc(Br)ccc4[nH]c3c3ccc4ccccc4c23)C1=O", "growth": "-70.1% (active)"},
      {"smiles": "CC(C)=CCC[C@](C)(O)[C@H]1CC[C@]2(C)[C@@H]1CC[C@@H]1[C@@]3(C)CCC(NC(=O)c4ccccc4C(=O)O)C(C)(C)[C@@H]3CC[C@]12C", "note": "(stereo partly drawn)", "growth": "34.3%"},
      {"smiles": "Clc1ccc(-c2csc(N/N=C/c3nc4ccccc4n3C3CC3)n2)cc1", "growth": "101%"},
      {"smiles": "Cc1ccc(-c2csc(N/N=C/c3nc4ccccc4n3C3CC3)n2)cc1", "growth": "103%"},
      {"smiles": "C#C[C@]1(O)CC[C@H]2[C@@H]3CC=C4c5sc(-c6ccccn6)nc5CC[C@]4(C)[C@H]3CC[C@@]21C", "growth": "44.3%"},
      {"smiles": "O=C1c2c(c3c4cccnc4[nH]c3c3ccc4ccccc4c23)C(=O)N1CCN1CCNCC1", "growth": "108%"},
      {"smiles": "O=C1c2c(c3c4cccnc4[nH]c3c3ccc4ccccc4c23)C(=O)N1CCN1CCCCC1", "growth": "97%"},
      {"smiles": "COc1ccc(-c2nc(SCCC(C)C)nc(N/N=C\\c3ccc(O)cc3)c2C#N)cc1", "growth": "95%"},
      {"smiles": "CN(C)C(=O)C1=NC(CO)C(=O)N(c2ccc(Cl)cc2)N1", "note": "(stereo not drawn)", "growth": "107%"}
    ]}
  ]
}
